Only some compounds are listed: those with a hit (about 3.5% of all), similar ones and a draw of the others.
UGM FP inh: blocks M. tuberculosis UGM enzyme; P9WIQ1; purified UGM, fluorescence polarization probe displacement; inhibition, % at 10 µM; 320,000 compounds, 0.06% hits; in the data active means inhibition above about 10%, passing the limit was not always enough
Target sequence (P9WIQ1 whole entry, looked up): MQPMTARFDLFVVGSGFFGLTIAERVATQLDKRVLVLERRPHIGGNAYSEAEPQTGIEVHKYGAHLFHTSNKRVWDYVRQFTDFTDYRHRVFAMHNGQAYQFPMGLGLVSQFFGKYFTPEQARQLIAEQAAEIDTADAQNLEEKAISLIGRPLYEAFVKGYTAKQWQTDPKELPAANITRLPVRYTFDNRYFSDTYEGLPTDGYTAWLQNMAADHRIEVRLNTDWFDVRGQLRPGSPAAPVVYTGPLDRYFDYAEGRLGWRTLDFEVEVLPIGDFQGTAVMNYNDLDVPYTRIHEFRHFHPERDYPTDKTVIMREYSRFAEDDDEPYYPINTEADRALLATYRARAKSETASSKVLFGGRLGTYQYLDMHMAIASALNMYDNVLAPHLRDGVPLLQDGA
Mtb FBA inh: inhibitors of M. tuberculosis fructose-bisphosphate aldolase; P9WQA3; purified M. tuberculosis FBA, fluorescence read-out; inhibition, % at 1 µM; 360,000 compounds, 2.3% hits;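 further: 0% = vehicle and 100% = reference inhibitor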
Rv3671c inh: Rv3671c (M. tuberculosis) protease inhibition; inhibition, % at 5.96 µM; 320,000 compounds, 0.048% hits; AID 2606; in the data active means inhibition above about 38%;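 further: extracellular domain of Rv3671c used as enzyme; 0% = enzyme with DMSO and 100% = no enzyme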
GDH-TPI counter-1: counter-screen for M. tuberculosis FBA inhibitors: GDH-TPI coupled enzymes | GDH-TPI coupled enzyme counterscreen, NADH absorbance | inhibition, % at 4.8 µM | AID 588335 | 360,000 compounds, 1.2% hits; in the data active means inhibition above about 30%;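 further: 0% = DMSO wells and 100% = wells lacking the enzyme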
Mtb FBA confirm: confirmation of M. tuberculosis fructose-bisphosphate aldolase inhibitors; purified M. tuberculosis FBA, fluorescence read-out; shares compounds with Mtb FBA inh; inhibition, % at 1 µM; 5,600 compounds, 78% hits;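 further: 0% = vehicle wells and 100% = reference inhibitor wells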
GDH-TPI counter-2: counter-screen for M. tuberculosis FBA inhibitors: GDH-TPI coupled enzyme inhibition; 5,600 compounds, 81% hits; GDH-TPI coupled enzyme counterscreen, fluorescence; inhibition, % at 1 µM; shares compounds with Mtb FBA inh; in the data active means inhibition above about 10%
Numbers without * were called inactive; nt = no result shown; + = active, no number. Unless noted, no stated cut-off is given here; in the data, active means inhibition above about 27%; inactive means the rest.

SMILES | UGM FP inh | Mtb FBA inh | Rv3671c inh | GDH-TPI counter-1 | Mtb FBA confirm | GDH-TPI counter-2
CC1CCCN(CCCNC(=O)c2nn(C)c3c2CSc2ccccc2-3)C1 (stereo unspecified) | 0.7 | -4.0 | -20.6 | -15.8 | nt | nt
CCOC(=O)N1CCN(C(=O)c2cn(CCOC)c(=O)c3c2c2ccccc2n3C)CC1 | -2.2 | 42.7* | -2.6 | 17.7 | + | +
CCN1CCSc2ccc(C(=O)NCc3ccc(OC(C)C)cc3)cc21 | -1.6 | 41.7* | 8.3 | 15.3 | 80.5* | 55.7*
CCOC(=O)c1oc2nc3c(cc2c1N)COC(C)(C)C3 | -1.6 | 45.5* | -1.8 | 11.8 | 11.9 | 16.6*
CC(C)c1ccc(NC(=S)N2CCCC2)cc1 | -2.1 | 10.0 | -2.5 | -0.3 | nt | nt
O=C1NC(=O)C2(CCCc3c([N+](=O)[O-])cccc32)N1 (stereo unspecified) | nt | 0.4 | nt | 6.2 | nt | nt
Cc1nn(-c2ccccn2)c2nc(-c3cccs3)cc(C(=O)N3CCOCC3)c12 | 2.1 | 104.7* | 0.2 | 31.1* | 58.9* | 58.7*
CC1(C(=O)Nc2ccc(Cl)c(Cl)c2)CCN1C(=O)Cc1ccc(-c2ccccc2)cc1 (stereo unspecified) | nt | -1.7 | nt | 1.8 | nt | nt
O=C(CN1C(=O)c2ccccc2S1(=O)=O)Nc1cc(S(=O)(=O)N2CCCCC2)ccc1Cl | nt | -2.6 | nt | -4.1 | nt | nt
CCOP(=O)(OCC)c1nc(-c2ccc(F)cc2)oc1NCc1ccccc1 | 0.2 | 76.8* | -0.9 | 2.7 | 45.8* | 28.9*
O=C(CCc1nnc(Cc2c[nH]c3ccccc23)o1)NCCC1CCCCO1 (stereo unspecified) | nt | -1.2 | nt | 10.2 | nt | nt
Cc1ccc(/C=N/NC(=O)C(C)NC(=O)c2ccccc2)cc1 (stereo unspecified) | -0.8 | 6.9 | 5.2 | 6.1 | nt | nt
Cc1cc(OCC(=O)OCC(=O)Nc2ccc(Cl)cn2)ccc1Cl | 2.8 | 0.4 | -4.6 | -1.3 | nt | nt
CN(c1ccc(OCC(=O)N2CCOCC2)cc1)S(=O)(=O)c1ccc(Cl)cc1 | 0.8 | 2.2 | 2.2 | 0.0 | nt | nt
Cc1ccc(C)c(-n2c3nc(=O)n(C)c(=O)c-3cc3ccccc32)c1 | -1.0 | 100.3* | 9.8 | 19.0 | + | +
CCC(=O)NC(c1ccco1)c1cc(Cl)c2ccccc2c1O (stereo unspecified) | 1.0 | 30.4* | -3.4 | 11.7 | 79.0* | 56.5*
N#C/C(=C\c1cccnc1)c1ccccn1 | -0.2 | 37.3* | -0.9 | 4.3 | 45.5* | 41.4*
CCOC(=O)NN1C(=O)c2ccccc2NC1c1ccccn1 (stereo unspecified) | -1.2 | 29.8* | -0.7 | 4.1 | 105.0* | 76.7*
COc1ccccc1[C@H]1C(c2ccc(F)cc2)=NN(c2ccccc2)[C@@H]1CO | nt | 43.7* | nt | 16.4 | + | +
C=CCNc1ncnc2c1[nH]c1ccc(C)cc12 | -3.1 | 42.4* | 11.8 | 13.0 | 65.9* | 51.6*
Cc1ccc(-c2cc(C(=O)NCc3ccccn3)c3ccccc3n2)cc1C | -0.9 | 46.2* | -23.4 | 11.3 | 136.4* | 94.4*
CC(=O)c1ccc(-c2ccc(C(=O)NCC(c3ccc(F)cc3)N3CCOCC3)o2)cc1 (stereo unspecified) | 1.0 | 54.7* | -8.3 | 20.8 | 57.4* | 32.0*
CCn1ncc(-c2ccnc3cc(C(=O)O)nn23)c1C | 0.0 | 68.0* | 5.5 | 8.7 | 137.4* | 130.9*
O=C(Nc1nc2nc(-c3ccccc3)cc(-c3ccccc3)n2n1)c1ccco1 | 2.9 | 43.2* | -19.5 | 28.0 | 132.2* | 97.8*
CN(C)c1ccc(/C=C(/NC(=O)c2ccccc2)C(=O)NCCN2CCOCC2)cc1 | -8.1 | -3.4 | -23.8 | 27.8 | nt | nt
SMILES | UGM FP inh | Mtb FBA inh | Rv3671c inh | GDH-TPI counter-1 | Mtb FBA confirm | GDH-TPI counter-2
CC1(C)CC(=O)c2cc(OCC(=O)O)ccc2O1 | 1.9 | 64.5* | -3.3 | 15.5 | 101.4* | 75.0*
CCc1cc2c(CN3CCN(Cc4ccccc4)CC3)cc(=O)oc2cc1O | 0.9 | 96.7* | nt | 7.3 | 113.3* | 92.6*
CCCOc1ccc(/C=N/n2nnnc2N)cc1OC | 0.4 | 8.5 | nt | 30.0 | nt | nt
Cc1ccc(C(=O)N2CCCN(c3nc4cc5c(cc4cc3C#N)OCO5)CC2)cc1 | 2.4 | 45.5* | -3.6 | 10.4 | 144.6* | 87.8*
CCN(CC)S(=O)(=O)c1ccc(N/N=C(\C)c2ccncc2)c([N+](=O)[O-])c1 | 1.7 | -0.4 | 3.2 | 0.7 | nt | nt
Cc1cc(C)c2c(N)c3cccc(C)c3nc2n1 | -0.5 | 65.5* | -2.6 | 4.8 | 133.2* | 110.9*
COc1ccc(Br)cc1CN(C)CC(O)COc1ccc(Br)cc1 (stereo unspecified) | 2.1 | 53.2* | -0.6 | 16.4 | 66.7* | 53.6*
Clc1ccc2nc(-c3ccco3)c(Cc3ccccc3)n2c1 | nt | 2.7 | nt | nt | nt | nt
O=C(Nc1ccc(Cl)cc1)c1cc2c(cc1O)[nH]c1ccccc12 | -0.1 | 107.0* | 29.7 | 15.0 | 83.5* | 71.3*
CCN(CC)CCNC(=O)CCc1c(C)nc2c(c(C)nn2-c2ccc(C)c(C)c2)c1C | -2.8 | 36.2* | nt | 0.7 | 196.9* | 196.1*
Fc1cccc2sc(Nc3nc4ccccc4s3)nc12 | -0.2 | 32.2* | -9.5 | 15.8 | 193.4* | 133.5*
COc1ccccc1/C=C(/C(=O)OCC(=O)Nc1cc(C)ccc1C)c1ccccc1 | -2.8 | -0.8 | -14.2 | 8.6 | nt | nt
O=C(Nc1ncc2c(n1)-c1ccccc1CC2)c1ccccc1 | 0.3 | -0.2 | 1.1 | 2.2 | nt | nt
CCOc1cc(/C=N/NC(=O)CCCC(=O)NC2CCCCC2)ccc1O | -1.3 | 55.7* | 12.5 | 12.4 | 23.7 | 13.9*
CCOc1ccc(C(C(=O)NC(C)(C)C)N(CCOC)C(=O)CCC(=O)Nc2ccccn2)cc1 (stereo unspecified) | 1.4 | 40.2* | -1.8 | -2.3 | 60.1* | 53.2*
Cc1ccc(NC(=O)c2ccccc2F)nc1 | 1.9 | 33.2* | -0.9 | 3.4 | 95.7* | 78.1*
COc1ccc(C)cc1-n1nnnc1SCc1nc(N)nc(N(C)C)n1 | nt | -5.2 | nt | 6.2 | nt | nt
Cc1ccc(S(=O)(=O)N2CC(C)N(C(=O)N3CCOCC3)C2C)cc1 (stereo unspecified) | 0.7 | -0.7 | 3.3 | -6.1 | nt | nt
COc1cc(C(=O)N/C(=C\c2cn(C)c3ccccc23)C(=O)NCCCN2CCOCC2)cc(OC)c1OC | 2.2 | -3.5 | 4.5 | 27.7 | nt | nt
CCOc1ccccc1Oc1coc2cc(OC(=O)c3ccco3)ccc2c1=O | 2.8 | 32.1* | -7.3 | 18.8 | 28.6* | 21.2*
CCN(CC)C(=O)[C@H]1C[C@H](CC(=O)NCCN2CCOCC2)C(=O)N2CCc3c([nH]c4cc(-c5ccco5)ccc34)[C@]12C | nt | 50.1* | nt | 6.4 | 64.9* | 38.8*
NC(=S)N1CCCc2ccccc21 | 1.0 | 4.5 | -3.3 | -0.7 | nt | nt
CCN(C(=O)COC(=O)CCCN1C(=O)c2cccc3cccc(c23)C1=O)C1CCS(=O)(=O)C1 (stereo unspecified) | -0.8 | 32.8* | 9.5 | 17.4 | + | +
CC(C)c1ccc(NC(=O)CN2CCN(c3ccccn3)CC2)cc1 | -1.9 | 1.9 | -7.9 | 5.2 | nt | nt
Cc1c(OCC(=O)N2CCC(C(N)=O)CC2)ccc2c3c(c(=O)oc12)CCC3 | -0.9 | 16.7 | 2.3 | 17.6 | nt | nt
Cc1ncc(CO)c(/C=N/NC(=O)c2ccoc2C)c1O | nt | 33.2* | nt | 10.4 | 1.7 | 2.5
COc1ccc(CCN(C)C(=O)c2cc(=O)c3ccccc3o2)cc1OC | -0.2 | 50.2* | 2.7 | 3.0 | -22.1 | -17.7

Screens (PubChem BioAssay)
